Structures can show the parent of a compound that is named as a salt.
System: Klebsiella aerogenes DSM 30053
Test: fold change of Cadaverine concentration vs plate DMSO controls (fold change (ratio)); higher = more amine produced, active = hit call of the paper (significant change in both replicates, either direction)
Conditions: incubation time: 27 h, anaerobic, 37 °C;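 for the amine columns active = adjusted P below 0.05 in both replicates with a change the same way and a mean fold change under 0.8 or over 1.25; inactive = the rest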
Method in brief: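 In 80 µL wells, cultures of four gut bacterial strains in mGAM started at OD 0.1 before a 1:1 dilution and grew anaerobically at 37 °C for 27 h. Compounds were added to 20 µM final, except sweeteners at 50 µM final. After extraction of whole cultures with cold acetonitrile/methanol plus 0.1% formic acid and centrifugation, amines were measured by LC–triple-quadrupole MS in dynamic MRM mode against external calibration curves, with within-batch drift correction. Values give fold change over DMSO controls on the same plate, averaged across 2 biological replicates.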

Fold change of Cadaverine concentration, inactive:
CC(=O)Nc1ccc(O)cc1 [Acetaminophen] (20 µM) 0.993
CC(C)(C)CC(C)(C)c1ccc(OCCOCC[N+](C)(C)Cc2ccccc2)cc1 [Benzethonium chloride] (20 µM) 0.988
C[C@H]1[C@H](NC(=O)/C(=N\OC(C)(C)C(=O)O)c2csc(N)n2)C(=O)N1S(=O)(=O)O [Aztreonam] (20 µM) 1.06
Nc1ccn([C@@H]2CS[C@H](CO)O2)c(=O)n1 [Lamivudine] (20 µM) 0.99
Cc1nnc(SCC2=C(C(=O)O)N3C(=O)[C@@H](NC(=O)Cn4cnnn4)[C@H]3SC2)s1 [Cefazolin sodium salt] (20 µM) 1.05
CN(C)CCCN1c2ccccc2CCc2ccccc21 [Imipramine hydrochloride] (20 µM) 1.03
Clc1ccccc1CN1CCc2sccc2C1 [Ticlopidine hydrochloride] (20 µM) 0.98
COc1ccc(CCN(C)CCCC(C#N)(c2ccc(OC)c(OC)c2)C(C)C)cc1OC (centres undefined) [Verapamil hydrochloride] (20 µM) 0.972
Cc1cnc(NC(=O)C2=C(O)c3ccccc3S(=O)(=O)N2C)s1 [Meloxicam] (20 µM) 0.996
C=C[C@H]1CN2CC[C@H]1C[C@@H]2[C@@H](O)c1ccnc2ccc(OC)cc12 [Quinidine hydrochloride monohydrate] (20 µM) 0.987
C[C@H](CS)C(=O)N1CCC[C@H]1C(=O)O [Captopril] (20 µM) 1
CC(C)Cc1ccc([C@H](C)C(=O)O)cc1 [(S,+) Ibuprofen] (20 µM) 1.04
O=C(O)CCNC(=O)c1ccccc1 [Betamipron] (20 µM) 1
CCc1c2c(nc3ccc(OC(=O)N4CCC(N5CCCCC5)CC4)cc13)-c1cc3c(c(=O)n1C2)COC(=O)[C@]3(O)CC [Irinotecan hydrochloride trihydrate] (20 µM) 0.988
Nc1nc2c(ncn2COCCO)c(=O)[nH]1 [Acyclovir] (20 µM) 1.05
Nc1ncn(C2OC(CO)C(O)C2O)c(=O)n1 (centres undefined) [Azacytidine-5] (20 µM) 0.985
CCN(CC)CCNC(=O)c1ccc(N)cc1 [Procainamide hydrochloride] (20 µM) 1.04
O=C(O)c1cn(C2CC2)c2cc(N3CCNCC3)c(F)cc2c1=O [Ciprofloxacin hydrochloride monohydrate] (20 µM) 0.938
COc1cc(Cc2cnc(N)nc2N)cc(OC)c1OC [Trimethoprim] (20 µM) 1
O=C1C(=O)c2ccccc2C(O)=C1C1CCC(c2ccc(Cl)cc2)CC1 (centres undefined) [Atovaquone] (20 µM) 1
CC[C@]12CCCN3CCc4c(n(c5ccccc45)[C@@](O)(C(=O)OC)C1)[C@@H]32 [Vincamine] (20 µM) 0.99
Cc1noc(NS(=O)(=O)c2ccc(N)cc2)c1C [Sulfisoxazole] (20 µM) 1.01
Cc1ccc(NC(=O)c2ccc(CN3CCN(C)CC3)cc2)cc1Nc1nccc(-c2cccnc2)n1 [Imatinib] (20 µM) 1.04
COc1cc2nc(N3CCN(C(=O)c4ccco4)CC3)nc(N)c2cc1OC [Prazosin hydrochloride] (20 µM) 1
CCOC(=O)C1=C(COCCN)NC(C)=C(C(=O)OC)C1c1ccccc1Cl (centres undefined) [Amlodipine] (20 µM) 0.988
CN1[C@@H]2CC[C@H]1CC(OC(=O)C(O)c1ccccc1)C2 (mixture of isomers) [(R,S) Homatropine hydrobromide] (20 µM) 1.02
CO/N=C(\C(=O)N[C@@H]1C(=O)N2C(C(=O)O)=C(C[N+]3(C)CCCC3)CS[C@H]12)c1csc(N)n1 [Cefepime hydrochloride] (20 µM) 1.11
CCn1cc(C(=O)O)c(=O)c2cc(F)c(N3CCN(C)CC3)cc21 [Pefloxacin] (20 µM) 0.972
CN(CCOc1ccc(NS(C)(=O)=O)cc1)CCc1ccc(NS(C)(=O)=O)cc1 [Dofetilide] (20 µM) 1

Source: the supplement of paper PMC12494721
